Results filed as inconclusive are left out. Active and inactive are the calls of the source. Unless noted, calls come from the whole dose curve; as a rule, active = well fitted curve in the direction sought with a large enough effect in the repeat runs; inconclusive = weak or mixed curves; inactive = no such curve, though single readings can be large; an effect the other way counts as inactive or inconclusive.
Experiments:
[1] = target: Peroxisome proliferator-activated receptor delta (Homo sapiens) (UniProt Q03181); assay: qHTS assay to identify small molecule agonists of the peroxisome proliferator-activated receptor delta (PPARd) signaling pathway (AID 743212; calls by dose curve)
Peroxisome proliferator-activated receptor delta (Homo sapiens), sequence (Q03181 whole entry, looked up): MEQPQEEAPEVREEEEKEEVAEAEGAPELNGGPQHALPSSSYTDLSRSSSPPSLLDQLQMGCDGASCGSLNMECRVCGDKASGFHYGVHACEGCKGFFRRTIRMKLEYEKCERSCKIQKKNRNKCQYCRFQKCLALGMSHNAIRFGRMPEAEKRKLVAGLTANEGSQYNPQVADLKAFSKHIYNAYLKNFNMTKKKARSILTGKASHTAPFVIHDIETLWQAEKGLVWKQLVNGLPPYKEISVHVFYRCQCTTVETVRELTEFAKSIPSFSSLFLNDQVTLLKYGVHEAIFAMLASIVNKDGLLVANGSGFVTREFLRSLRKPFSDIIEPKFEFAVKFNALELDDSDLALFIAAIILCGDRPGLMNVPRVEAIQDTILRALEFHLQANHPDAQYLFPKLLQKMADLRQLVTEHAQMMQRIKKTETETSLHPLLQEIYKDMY
Summary of the method: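 Read-out: beta-lactamase FRET fluorescence after 2 h room-temperature incubation with LiveBLAzer B/G substrate. Cells were HEK293H carrying a UAS-bla reporter for PPARd, treated at 37 C with DMSO-dissolved compounds.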

[2] = qHTS assay to identify small molecule antagonists of the peroxisome proliferator-activated receptor delta (PPARd) signaling pathway - cell viability counter screen (AID 743213); note: nearly all actives have a fitted effect of over 50% in size
Summary of the method: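 HEK293H PPARd UAS-bla cells, 5 h pre-incubation, compound + L165041 300 nM final, 17 h 37 C; B/G FRET substrate 2 h RT; then CellTiter-Glo 30 min RT, luminescence.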

[3] = target: Peroxisome proliferator-activated receptor delta (Homo sapiens) (UniProt Q03181); assay: qHTS assay to identify small molecule antagonists of the peroxisome proliferator-activated receptor delta (PPARd) signaling pathway (AID 743215; active = well fitted inhibition curve with a large enough effect in the signal ratio in the repeat runs, not every such curve was filed as active; the % refers to the signal ratio;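 note: cells stimulated with agonist L165041 at 300 nM final during compound exposure; series mostly up to about 62 µM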)
Summary of the method: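 Agonist L165041 (300 nM final) added with compound to PPARd-bla HEK293H UAS-bla reporter cells; 17 h incubation at 37 C. Read-out: LiveBLAzer FRET substrate, 2 h at room temperature, fluorescence intensity.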

[4] = qHTS assay to identify small molecule agonists of the farnesoid-X-receptor (FXR) signaling pathway - cell viability counter screen (AID 743218); note: nearly all actives have a fitted effect of over 45% in size
Summary of the method: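 Viability counter screen in the same wells: CellTiter-Glo luminescence, 30 min room-temperature incubation, measured after the beta-lactamase read. Cells were GeneBLAzer FXR-UAS-bla HEK 293T, compound-treated 16 h at 37C.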

[5] = qHTS assay to identify small molecule antagonists of the farnesoid-X-receptor (FXR) signaling pathway - cell viability counter screen (AID 743221; active = well fitted cell-killing curve with a large enough effect in the repeat runs, not every such curve was filed as active; note: nearly all actives have a fitted effect of over 50% in size)
Summary of the method: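 Quantitative HTS of the Tox21 10K library run in parallel with the beta-lactamase reporter read. HEK 293T cells carrying a UAS-driven bla reporter got compound and 50 uM CDCA (final) for 16 h; ATP-based luminescence followed.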

[6] = target: Vitamin D3 receptor (Homo sapiens) (UniProt P11473); assay: qHTS assay to identify small molecule agonists of the vitamin D receptor (VDR) signaling pathway (AID 743222; calls by dose curve)
Vitamin D3 receptor (Homo sapiens), sequence (P11473 whole entry, looked up): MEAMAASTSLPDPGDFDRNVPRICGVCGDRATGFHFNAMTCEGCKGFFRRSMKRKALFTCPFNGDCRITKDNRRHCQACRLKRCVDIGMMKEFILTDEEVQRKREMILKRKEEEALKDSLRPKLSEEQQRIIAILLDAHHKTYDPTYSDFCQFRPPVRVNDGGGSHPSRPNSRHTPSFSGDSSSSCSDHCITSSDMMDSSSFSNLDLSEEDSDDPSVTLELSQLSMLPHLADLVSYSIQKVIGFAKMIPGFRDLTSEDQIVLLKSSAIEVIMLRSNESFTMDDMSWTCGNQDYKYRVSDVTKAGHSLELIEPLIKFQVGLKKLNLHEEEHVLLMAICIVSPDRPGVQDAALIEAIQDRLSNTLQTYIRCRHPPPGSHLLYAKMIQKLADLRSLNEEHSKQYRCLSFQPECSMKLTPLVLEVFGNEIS
Summary of the method: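 Agonist mode, beta-lactamase reporter: fluorescence from LiveBLAzer B/G FRET substrate (2 h, room temperature) read after 16 h compound treatment at 37 C of VDR-bla cells, which were pre-incubated 4 h after seeding.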

[7] = target: Vitamin D3 receptor (Homo sapiens) (UniProt P11473); assay: qHTS assay to identify small molecule antagonists of the vitamin D receptor (VDR) signaling pathway (AID 743223; active = well fitted inhibition curve with a large enough effect in the signal ratio in the repeat runs, not every such curve was filed as active; the % refers to the signal ratio)
Summary of the method: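 Fluorescence from LiveBLAzer B/G FRET substrate, read after 2 h at room temperature, reflects beta-lactamase reporter activity in VDR-bla cells treated 16 h at 37C with compounds and agonist 1alpha,25-dihydroxyvitamin D3 (3 nM final).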

[8] = qHTS assay to identify small molecule agonists of the vitamin D receptor (VDR) signaling pathway - cell viability counter screen (AID 743224); note: series mostly up to about 63 µM; nearly all actives have a fitted effect of over 50% in size
Summary of the method: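 Counter screen run in the same wells as the VDR-bla reporter assay: CellTiter-Glo luminescence, 30 min at room temperature, after 16 h compound treatment at 37C of cells pre-plated for 4 h.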

[9] = qHTS assay to identify small molecule agonists of the NFkB signaling pathway - cell viability counter screen (AID 1159515; calls by dose curve; note: series mostly up to about 61 µM; nearly all actives have a fitted effect of over 55% in size)
Summary of the method: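 Read by CellTiter-Glo luminescence (30 min, room temperature) in the wells also used for the beta-lactamase FRET read. ME-180 NFkB-bla cells at 2,000 per well were plated overnight, then exposed to compound for 5 hr at 37 C.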

[10] = qHTS assay to identify small molecule agonists of the endoplasmic reticulum stress response signaling pathway (AID 1159516; active = well fitted activation curve with a large enough effect in the signal ratio in the repeat runs, not every such curve was filed as active; the % refers to the signal ratio)
Summary of the method: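 Ratiometric FRET readout (405 nm excitation; 460 and 530 nm emission) of a beta-lactamase gene driven by the ER stress response element, after 2 hr substrate loading. HeLa ESRE-bla cells were seeded overnight and treated with compounds for only 5 hr at 37 C.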

[11] = qHTS assay to identify small molecule agonists of the endoplasmic reticulum stress response signaling pathway - cell viability counter screen (AID 1159517; calls by dose curve; note: series mostly up to about 61 µM; nearly all actives have a fitted effect of over 50% in size)
Summary of the method: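 Steps: seed 1,500 ESRE-bla HeLa cells per well; incubate overnight at 37 C, 5% CO2; add compounds in DMSO for 5 hr; run FRET substrate 2 hr RT; add CellTiter-Glo, wait 30 min, read luminescence.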

[12] = qHTS assay to identify small molecule antagonists of the retinoid-related orphan receptor gamma (ROR-gamma) signaling pathway - cell viability counter screen (AID 1159520); note: nearly all actives have a fitted effect of over 50% in size
Summary of the method: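 Tet-on ROR gamma CHO cells were given compounds for 2 hr, then doxycycline hyclate at 1 uM final, and incubated 16 hr at 37 C. Viability was measured as ATP content by CellTiter-Glo luminescence.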

[13] = target: Nuclear receptor ROR-gamma (Homo sapiens) (UniProt P51449); assay: qHTS assay to identify small molecule antagonists of the retinoid-related orphan receptor gamma (ROR-gamma) signaling pathway (AID 1159521)
Summary of the method: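 RORγ antagonism is scored from reduced reporter luminescence in Tet-on CHO cells. Induction used 1 uM final doxycycline hyclate for 16 h at 37 C, following a 2 h compound exposure.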

[14] = qHTS assay to identify small molecule agonists of the AP-1 signaling pathway - cell viability counter screen (AID 1159525; calls by dose curve; note: nearly all actives have a fitted effect of over 55% in size)
Summary of the method: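 Same-well cytotoxicity counter screen of the Tox21 10K library in ME-180 cells. The readout is ATP-dependent luminescence after 5 h compound treatment. Data are normalised to DMSO and tetra n-octyl ammonium bromide controls.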

[15] = qHTS assay to identify small molecule agonists of the AP-1 signaling pathway (AID 1159526; calls by dose curve)
[16] = target: Retinoic acid receptor RXR-alpha (Homo sapiens) (UniProt P19793); assay: qHTS assay to identify small molecule agonists of the RXR signaling pathway (AID 1159527; calls by dose curve; note: nearly all actives have a fitted effect of over 35% in size)
Retinoic acid receptor RXR-alpha (Homo sapiens), sequence (P19793 whole entry, looked up): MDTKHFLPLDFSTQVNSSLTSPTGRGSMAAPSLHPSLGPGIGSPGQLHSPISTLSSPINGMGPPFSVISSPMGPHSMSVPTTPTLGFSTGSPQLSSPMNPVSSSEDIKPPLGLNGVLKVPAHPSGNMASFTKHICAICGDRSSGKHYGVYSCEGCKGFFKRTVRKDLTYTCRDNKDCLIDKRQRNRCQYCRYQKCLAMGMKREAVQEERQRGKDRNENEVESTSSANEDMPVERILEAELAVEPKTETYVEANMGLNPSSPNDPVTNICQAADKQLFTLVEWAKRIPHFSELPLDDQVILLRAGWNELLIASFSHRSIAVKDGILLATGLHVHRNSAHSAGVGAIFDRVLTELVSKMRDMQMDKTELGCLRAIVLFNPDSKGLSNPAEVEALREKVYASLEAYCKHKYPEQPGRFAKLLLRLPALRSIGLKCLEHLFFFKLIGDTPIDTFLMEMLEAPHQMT
Summary of the method: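 qHTS of the Tox21 10K library in GeneBLAzer RXR-alpha HEK 293T cells carrying a beta-lactamase reporter […]; 16 hr treatment, 9-cis retinoic acid as agonist control, FRET read-out.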

[17] = qHTS assay to identify small molecule agonists of the RXR signaling pathway - cell viability counter screen (AID 1159529)
Summary of the method: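 Cell viability is measured by CellTiter-Glo luminescence, 30 min at room temperature, in wells already read for beta-lactamase. Engineered HEK 293T cells (RXR-alpha-UAS-bla) are dosed 16 hr at 37 C. Tetraoctyl ammonium bromide serves as positive control.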

[18] = target: Bile acid receptor (Homo sapiens) (UniProt Q96RI1); assay: qHTS assay to identify small molecule antagonists of the farnesoid-X-receptor (FXR) signaling pathway (AID 743217; active = well fitted inhibition curve with a large enough effect in the signal ratio in the repeat runs, not every such curve was filed as active; the % refers to the signal ratio)
Bile acid receptor (Homo sapiens), sequence (Q96RI1 whole entry, looked up): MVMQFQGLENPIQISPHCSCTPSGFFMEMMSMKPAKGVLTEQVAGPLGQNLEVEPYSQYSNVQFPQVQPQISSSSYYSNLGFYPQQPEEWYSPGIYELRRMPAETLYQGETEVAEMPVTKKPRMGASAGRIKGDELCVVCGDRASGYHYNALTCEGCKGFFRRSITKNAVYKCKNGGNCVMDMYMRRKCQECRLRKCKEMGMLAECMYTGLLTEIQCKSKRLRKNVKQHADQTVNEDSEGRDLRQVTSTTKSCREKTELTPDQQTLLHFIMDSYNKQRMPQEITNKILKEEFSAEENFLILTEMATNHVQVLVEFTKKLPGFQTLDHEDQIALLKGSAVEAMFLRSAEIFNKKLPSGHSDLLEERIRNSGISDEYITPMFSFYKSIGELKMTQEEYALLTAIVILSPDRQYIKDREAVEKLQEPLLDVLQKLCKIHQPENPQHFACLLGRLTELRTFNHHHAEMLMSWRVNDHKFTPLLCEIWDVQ
Summary of the method: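 Antagonist mode: chenodeoxycholic acid at 50 uM final stimulates a UAS-driven beta-lactamase reporter in HEK 293T FXR-bla cells during 16 h, 37C compound exposure. Read-out is FRET substrate fluorescence after 2 h at room temperature.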

[19] = target: Bile acid receptor (Homo sapiens) (UniProt Q96RI1); assay: qHTS assay to identify small molecule agonists of the farnesoid-X-receptor (FXR) signaling pathway (AID 743220; active = well fitted activation curve with a large enough effect in the signal ratio in the repeat runs, not every such curve was filed as active; the % refers to the signal ratio)
Summary of the method: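 FXR-UAS-bla HEK 293T cells carrying a UAS-driven beta-lactamase reporter were plated for 5 h at 37C/5% CO2, then exposed to DMSO-dissolved Tox21 10K compounds for 16 h at 37C. A LiveBLAzer B/G FRET substrate was loaded for 2 h at room temperature before fluorescence reading.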

[20] = qHTS assay to identify small molecule antagonists of the vitamin D receptor (VDR) signaling pathway - cell viability counter screen (AID 743225); note: nearly all actives have a fitted effect of over 50% in size
Summary of the method: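 Cells (VDR-UAS-bla HEK 293T) are plated, rested 4 h at 37C, dosed with compound and 3 nM final 1-alpha,25-dihydroxy vitamin D3, and incubated 16 h. Viability is taken from CellTiter-Glo luminescence in the reporter wells.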

Measured: Potency

CC(C)(O)CCC(C)(C)O
not listed: [18] | [19] | [20]
inactive: all other assays above

NC(N)=NC(=O)Cc1c(Cl)cccc1Cl
not listed: [4] | [18] | [19] | [20]
inactive: all other assays above

CC(=O)CC(=O)Nc1ccc2[nH]c(=O)[nH]c2c1
not listed: [6] | [7]
inactive: all other assays above

O=C(Cl)c1cccc(C(=O)Cl)c1
not listed: [18] | [19]
inactive: all other assays above

O=C(O)CP(=O)(O)O
not listed: [2] | [3] | [6] | [8] | [18] | [19]
inactive: all other assays above

COc1ccc(Cc2cnc(N)nc2N)cc1OC
not listed: [2]
inactive: all other assays above

Cc1cccc(O)c1C
inactive: all assays above

— PubChem BioAssay (Tox21)
